# Source: PubChem BioAssay
# Shown are actives, neighbours in structure and some others; about 5.6% of the full set was active somewhere.
# PHOSPHO1 inh: inhibitors of human PHOSPHO1 phosphatase | Q8TCT1 | recombinant PHOSPHO1, absorbance phosphatase assay | inhibition, % at 13.3 µM | hit rate 1.1% among 290,000 | AID 1565; in the data active = inhibition above about 60%
# Target sequence (Q8TCT1 whole entry, looked up): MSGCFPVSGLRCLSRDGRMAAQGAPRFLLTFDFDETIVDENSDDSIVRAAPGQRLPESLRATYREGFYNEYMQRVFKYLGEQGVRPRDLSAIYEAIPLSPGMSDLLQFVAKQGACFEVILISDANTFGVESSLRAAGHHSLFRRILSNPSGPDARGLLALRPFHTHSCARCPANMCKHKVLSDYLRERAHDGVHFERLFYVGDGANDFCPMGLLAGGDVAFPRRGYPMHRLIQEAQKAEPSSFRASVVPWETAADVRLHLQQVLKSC
# PfM18AAP inh: blocks P. falciparum M18 aspartyl aminopeptidase; hit rate 1.2% among 290,000; AID 1822; recombinant PfM18AAP, H-Glu-NHMec fluorogenic cleavage; inhibition, % at 7.35 µM;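 active = inhibition above the campaign mean inhibition over all tested compounds plus 3 SD, cut at about 28% in these data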;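 also: 0% = plate median of test compound wells and 100% = 2 mM ZnCl2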
# H9c2 protect: protects H9c2 cardiomyocytes from peroxide injury; protection from H2O2 cell death, % at 20 µM; AID 588492; hit rate 0.63% among 360,000; H2O2 injury protection, ATPLite, 2 h;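 active = compounds giving at least 50% protection of heart cells from peroxide-induced death in the single-dose screen, raw or plate-pattern-corrected value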;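 also: 0% = DMSO wells with peroxide and 100% = DMSO wells without peroxide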
# PfGluPho inh: PfG6PD (Plasmodium falciparum) enzyme inhibition | inhibition, % at 20 µM | PfGluPho enzyme, NADPH resazurin-diaphorase fluorescence | hit rate 0.78% among 350,000;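 active = inhibition reaching at least a set limit at 20 µM in the primary screen, cut at about 59% in these data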;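 also: 0% = DMSO wells with substrate and 100% = DMSO wells lacking glucose-6-phosphate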
# ALR H2O2 inh: blocks human ALR sulfhydryl oxidase activity | purified ALR, DTT oxidation, H2O2 HRP-luminol luminescence | inhibition, % (no concentration beside the values) | hit rate 3.8% among 290,000;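 active = mean replicate inhibition above about 79%, with every replicate also reaching it, limit read from the data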
# Target sequence (P55789 whole entry, looked up): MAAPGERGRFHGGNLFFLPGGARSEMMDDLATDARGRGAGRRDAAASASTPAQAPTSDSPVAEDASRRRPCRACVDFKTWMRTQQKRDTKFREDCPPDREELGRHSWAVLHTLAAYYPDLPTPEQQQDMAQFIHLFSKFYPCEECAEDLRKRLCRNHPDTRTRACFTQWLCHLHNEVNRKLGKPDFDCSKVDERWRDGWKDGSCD
# The depositor's hits bear a star; . = not tested or not shown.
SMILES,PHOSPHO1 inh,PfM18AAP inh,H9c2 protect,PfGluPho inh,ALR H2O2 inh
COCCn1c(-c2ccco2)csc1=Nc1cccnc1,97.9*,4.2,2.7,24.3,-9.3
Cc1ccc(-c2n[nH]c(=O)c3ccccc23)cc1S(=O)(=O)NCCO,17.1,7.8,75.6*,9.9,1.4
CC1CCN(C(=O)C2CCC(C)(C(=O)O)C2(C)C)CC1 (stereo unspecified),-6.4,0.2,1.0,-1.9,.
Cc1ccsc1C(=O)OCC(=O)N1CCN(C(=O)c2ccco2)CC1,62.9*,0.0,6.9,-17.3,0.1
CN(C)c1ccc(C(C(=O)NC2CCCC2)N(C(=O)c2ccco2)C2CC2)cc1 (stereo unspecified),14.3,-1.6,11.1,-4.7,98.7*
Cc1ccccc1OCC(=O)Nc1nnc(-c2ccncc2)s1,57.4,1.6,6.3,-5.3,86.7*
CC(C(=O)N1CCc2ccccc21)n1cnc2c1c(=O)n(C)c(=O)n2C (stereo unspecified),.,.,0.2,-1.5,.
CCOC(=O)N1CCC(NC(=O)c2ccc3c(c2)sc2nc(-c4cccc(OC)c4)cn23)CC1,9.2,29.6*,.,.,.
Cc1ccc(/C(O)=C2\C(=O)C(=O)N(CCCN3CCOCC3)C2c2ccccc2F)cc1 (stereo unspecified),.,.,7.8,-26.7,.
CC(NC(=O)CCNS(=O)(=O)c1ccc2c(c1)oc(=O)n2C)c1ccccc1 (stereo unspecified),22.4,6.3,4.4,6.0,-9.2
COc1cc(/C=C2/C(=O)NN(c3ccc(Cl)cc3)C2=O)cc(Br)c1O,14.9,9.4,4.1,-6.8,98.0*
Cc1cc2nc(-c3ccc(Cl)cc3)c(CC(C)(C)C)n2c(C)c1Br,.,.,-4.8,.,.
COC(=O)c1ccc2nc(-c3ccccc3)c(Cc3ccccc3OC)n2c1,.,.,0.9,.,.
CCCC(=O)Nc1ccc(NCc2ccc(C)s2)cc1,30.2,0.8,3.3,-6.7,91.2*
c1ccc(Cc2nn3c(Cn4nnc5ccccc54)nnc3s2)cc1,91.3*,16.5,0.5,53.8,-6.3
CC1CN(C(=O)CCS(=O)(=O)c2ccccc2)CC(C)O1 (stereo unspecified),35.1,-4.5,-0.6,-13.2,-20.2
Cn1c(=O)oc2cc(S(=O)(=O)CCC(=O)N3CCN(c4ccccc4)CC3)ccc21,43.7,0.8,-4.6,11.9,-4.5
Cc1cc(-n2c(C)cc(C(=O)COc3cccnc3[N+](=O)[O-])c2C)no1,.,.,-3.1,5.7,.
O=C(O)[C@@H]1CCCN1C(=O)c1ccccc1N1C(=O)[C@@H]2Cc3c([nH]c4ccccc34)C(c3cccc(Cl)c3)N2C1=O (stereo partly specified),33.8,0.9,-6.7,1.3,97.4*
CCCCC(=O)Nc1ccc(C(=O)N(CC)c2ccccc2C)cc1,65.8*,-11.3,-8.4,-8.2,-10.1
Cc1ccc(NC(=O)c2ccc(C)cc2)cc1,.,.,-26.1,38.1,-0.8
Cc1cccc(NNC(=S)Nc2c(C)cccc2C)c1,31.0,29.6*,-8.6,-6.3,71.9
CC(=O)O[C@@H](C[C@@H](C)C1=C2C[C@H](O)C3[C@@]4(C)CCC(=O)C(C)(C)C4CC[C@]3(C)[C@@]2(C)CC1)[C@H]1OC1(C)C (stereo partly specified),.,.,0.1,21.0,.
CCN1CCN(c2ccc(S(=O)(=O)N3CCCCC3)cc2NC(=O)CCNC(C)=O)CC1,.,.,4.8,-4.4,.
COc1cc(C(=S)N2CCCC2)ccc1OCc1ccc(C)cc1,34.8,-2.2,-9.0,15.5,-9.8
SMILES,PHOSPHO1 inh,PfM18AAP inh,H9c2 protect,PfGluPho inh,ALR H2O2 inh
COc1ccc(Cl)cc1Nc1nc(-c2sc(NC(=O)C(C)(C)C)nc2C)cs1,101.1*,-3.0,-12.2,30.9,15.2
Cc1ccc(C(=O)NC2CC3CCCC(C2)N3C(=S)NCc2ccco2)cc1 (stereo unspecified),-57.2,5.7,-1.7,3.9,-5.8
CC(=O)N1CCN(C(=S)c2ccc([N+](=O)[O-])cc2)CC1,8.2,-0.6,6.1,20.9,-3.6
Cc1cc(Cl)ccc1OCC(=O)NNC(=O)c1cccnc1,13.7,6.0,-5.2,-12.3,-3.0
CCOc1ccc(/C=C2\CCC(C3CCCC3)C2=O)cc1OC (stereo unspecified),21.6,-6.3,-6.1,-10.2,1.3
OC[C@H]1O[C@@H](Oc2cc(O)cc(/C=C/c3ccc(O)cc3)c2)[C@H](O)[C@@H](O)[C@@H]1O,39.7,39.6*,.,.,98.8*
CCCOc1ccc(-c2csc(N)n2)cc1[N+](=O)[O-],1.6,3.1,-16.8,5.0,98.5*
COCCCN(C(=O)Cc1coc2cc(C)c(C)cc12)c1c(N)n(Cc2ccccc2)c(=O)[nH]c1=O,.,.,1.3,2.6,1.9
O=C(NCCCCCCNC(=O)c1cncc(O)c1)c1cncc(O)c1,38.3,-0.3,2.7,-7.4,-3.8
CCN(CC)c1ccc(C(=O)OCC(=O)Nc2cc(C)on2)cc1,.,.,-14.4,2.2,1.4
COc1cc(Cc2ccc(N)c(OC)c2)ccc1N,-7.4,0.7,-6.9,14.2,98.3*
